Over roughly 33,000 sequences, “e-score” has its median near -0.037; the highest 2% begin near 0.34. The list comes from a sample in which the highest values are over-represented; it also holds similar and randomly drawn sequences.
Target: T1, GST-Rok (full length) (Bacillus subtilis subsp. subtilis str. …, UniProt O34857 1-191)
T1 sequence: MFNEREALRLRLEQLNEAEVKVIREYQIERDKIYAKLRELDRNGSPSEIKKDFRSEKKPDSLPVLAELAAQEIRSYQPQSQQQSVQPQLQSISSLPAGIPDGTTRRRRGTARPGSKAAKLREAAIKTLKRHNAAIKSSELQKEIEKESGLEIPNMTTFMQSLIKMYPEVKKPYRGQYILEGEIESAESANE
Assay: protein binding microarray; Rok is a gene silencer of Bacillus subtilis; high values mean tight binding
Conditions: protein: recombinant; tags: GST (pTH5325, pDEST15-Magic modified); dsDNA, one strand shown
How it was run: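 Every oligonucleotide joins a 25-mer constant primer to a 35-mer variable part drawn from a de Bruijn sequence of order 10, so each non-palindromic 8-mer appears at least 32 times and each palindromic 8-mer 16 times. The preference for every 8-mer is reported as a unitless, rank-based enrichment score (E-score). This score spans 0.5 for the most favored 8-mer to −0.5 for the most disfavored.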

| Sequence | binding signal |
| --- | --- |
| CTGGAAAG | -0.166 E-score |
| GGTAAATA | 0.299 E-score |
| GTTCTTAA | 0.122 E-score |
| CAATTATA | 0.363 E-score |
| CCACTGAA | -0.106 E-score |
| CTTAGTAC | 0.206 E-score |
| AATTATCG | 0.217 E-score |
| GGGTAGAC | -0.127 E-score |
| CTACATTC | 0.176 E-score |
| ATTAATCA | 0.232 E-score |
| AGATAGTA | 0.347 E-score |
| ATTTTACG | 0.219 E-score |
| ATATCCTA | 0.36 E-score |
| AGGAAGTA | 0.0966 E-score |
| CTATATTC | 0.353 E-score |
| AATTAAGG | 0.158 E-score |
| TACTATCA | 0.35 E-score |
| ACCTACTA | 0.372 E-score |
| GAACCGAC | -0.0645 E-score |
| CACTAAAA | 0.293 E-score |
| CGCCCAAC | -0.14 E-score |
| CTTGCGGC | -0.19 E-score |

| Sequence | binding signal |
| --- | --- |
| AAGTACTC | 0.165 E-score |
| ACGGTAGC | 0.139 E-score |
| AAGTGAGC | -0.093 E-score |
| ATTTCTAC | 0.408 E-score |
| CTATAATA | 0.355 E-score |
| GGAATCAA | 0.103 E-score |
| ACAAACTG | 0.127 E-score |
| CTACTAAA | 0.357 E-score |
| ACAGTAAC | 0.293 E-score |
| ACATATTG | 0.148 E-score |
| ACTCTACC | -0.0638 E-score |
| ATCGAAAA | 0.0373 E-score |
| CAAACTTA | 0.162 E-score |
| TACCTAAA | 0.37 E-score |
| ACACGTGC | -0.0468 E-score |
| AACTACAC | 0.335 E-score |
| CGCAACTC | -0.103 E-score |
| AGCCGTGC | -0.157 E-score |
| TGAACTAA | 0.0469 E-score |
| GATCGAAA | -0.0281 E-score |
| CGCGCATA | 0.139 E-score |
| AGAGTCGA | -0.0761 E-score |

| Sequence | binding signal |
| --- | --- |
| CCCAGTAG | 0.151 E-score |
| AGATAGAG | 0.026 E-score |
| CAAAACTA | 0.383 E-score |
| CGAACCCG | -0.099 E-score |
| GAACCAGC | -0.148 E-score |
| AAGGGTTA | -0.101 E-score |
| TATTAATA | 0.368 E-score |
| GTAACTAA | 0.304 E-score |
| TACTACGA | 0.275 E-score |
| CAGCCCGG | -0.158 E-score |
| GGTAATTA | 0.375 E-score |
| ACGCTTGC | -0.1 E-score |
| ACTATATA | 0.453 E-score |
| ACGTGCTA | 0.0361 E-score |
| GTCTAGCA | -0.0242 E-score |
| ACCATGTG | -0.159 E-score |
| GTATAAAC | 0.16 E-score |
| GCAACCAC | 0.0207 E-score |
| ACATGTAC | 0.358 E-score |
| GTCCCGCA | -0.196 E-score |
| AACGAATT | 0.325 E-score |
| TCGAATCA | -0.0502 E-score |

| Sequence | binding signal |
| --- | --- |
| TAGTTATA | 0.382 E-score |
| AACTAATC | 0.158 E-score |
| AGTCATAC | 0.018 E-score |
| AATCTAGA | 0.349 E-score |
| GACGATGA | -0.103 E-score |
| CTATTCTA | 0.128 E-score |
| ACCTATAT | 0.301 E-score |
| AAGGTAGT | 0.354 E-score |
| AAGTAACA | 0.207 E-score |
| AAGGATCA | -0.129 E-score |
| AAACAGGG | -0.0541 E-score |
| AGGCTTAA | -0.159 E-score |
| AAGTTGAG | -0.123 E-score |
| CGAGGTCC | -0.0704 E-score |
| AGGATGAT | -0.0933 E-score |
| CGTCACAA | -0.0647 E-score |
| CACCAGTA | -0.00869 E-score |
| CCGGCTGA | -0.0957 E-score |
| ATCTCTAC | 0.0894 E-score |
| ACCCTAAA | 0.024 E-score |
